{"source": "PubChem BioAssay (NCATS)", "note": "Inconclusive results are not listed. Where a call stands in place of a potency, no number is given. Activity calls are given as the source filed them. The call rests on the fitted dose curve; in most records, active means well fitted inhibition curve with a large enough effect; inconclusive means small, poorly fitted or top-dose-only effect; inactive means flat fitted curve, though single readings scatter.", "data": [{"tested_on": "FAB9", "test": "qHTS profiling for inhibitors of Plasmodium falciparum proliferation (AID 504749); further: nearly all actives have a fitted effect of over 60% in size", "settings": "P. falciparum in erythrocytes, SYBR Green DNA, 72 h; series mostly up to 12.8 µM", "procedure,_shortened": "(§1)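 In a 72 h erythrocytic culture (37 C, humidified, 5% CO2) at 2.5% hematocrit and 0.3% starting parasitemia, compounds were tested; SYBR Green I in detergent lysis buffer stained parasite DNA overnight.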", "values": [{"molecule": "C[N+](C)(C)CC(O)CC(=O)O", "note": "(configuration not stated)", "Potency": "inactive"}, {"molecule": "CN(C)CC/C=C1\\c2ccccc2CSc2ccccc21", "Potency": "inactive"}, {"molecule": "CC(C)N1CCN(c2ccc(OC[C@@H]3CO[C@@](Cn4cncn4)(c4ccc(Cl)cc4Cl)O3)cc2)CC1", "Potency": "inactive"}, {"molecule": "C[C@@H]1CCC[C@H](C)N1NC(=O)c1ccc(Cl)c(S(N)(=O)=O)c1", "Potency": "inactive"}, {"molecule": "O=C(Cc1cccs1)NC1C(=O)N2C(C(=O)[O-])=C(C[n+]3ccccc3)CSC12", "note": "(configuration not stated)", "Potency": "inactive"}]}, {"tested_on": "GB4", "test": "qHTS profiling for inhibitors of Plasmodium falciparum proliferation (AID 504749)", "settings": "P. falciparum in erythrocytes, SYBR Green DNA, 72 h; series mostly up to 12.8 µM", "procedure,_shortened": "as §1", "values": [{"molecule": "C[N+](C)(C)CC(O)CC(=O)O", "note": "(configuration not stated)", "Potency": "inactive"}, {"molecule": "C[C@@H]1CCC[C@H](C)N1NC(=O)c1ccc(Cl)c(S(N)(=O)=O)c1", "Potency": "inactive"}, {"molecule": "O=C(Cc1cccs1)NC1C(=O)N2C(C(=O)[O-])=C(C[n+]3ccccc3)CSC12", "note": "(configuration not stated)", "Potency": "inactive"}]}, {"tested_on": "HB3", "test": "qHTS profiling for inhibitors of Plasmodium falciparum proliferation (AID 504749)", "settings": "P. falciparum in erythrocytes, SYBR Green DNA, 72 h; series mostly up to 12.8 µM", "procedure,_shortened": "as §1", "values": [{"molecule": "C[N+](C)(C)CC(O)CC(=O)O", "note": "(configuration not stated)", "Potency": "inactive"}, {"molecule": "CN(C)CC/C=C1\\c2ccccc2CSc2ccccc21", "Potency": "inactive"}, {"molecule": "CC(C)N1CCN(c2ccc(OC[C@@H]3CO[C@@](Cn4cncn4)(c4ccc(Cl)cc4Cl)O3)cc2)CC1", "Potency": "inactive"}, {"molecule": "C[C@@H]1CCC[C@H](C)N1NC(=O)c1ccc(Cl)c(S(N)(=O)=O)c1", "Potency": "inactive"}, {"molecule": "O=C(Cc1cccs1)NC1C(=O)N2C(C(=O)[O-])=C(C[n+]3ccccc3)CSC12", "note": "(configuration not stated)", "Potency": "inactive"}]}, {"tested_on": "ICS", "test": "qHTS profiling for inhibitors of Plasmodium falciparum proliferation (AID 504749)", "settings": "P. falciparum in erythrocytes, SYBR Green DNA, 72 h; series mostly up to 12.8 µM", "procedure,_shortened": "as §1", "values": [{"molecule": "C[N+](C)(C)CC(O)CC(=O)O", "note": "(configuration not stated)", "Potency": "inactive"}, {"molecule": "CC(C)N1CCN(c2ccc(OC[C@@H]3CO[C@@](Cn4cncn4)(c4ccc(Cl)cc4Cl)O3)cc2)CC1", "Potency": "inactive"}, {"molecule": "C[C@@H]1CCC[C@H](C)N1NC(=O)c1ccc(Cl)c(S(N)(=O)=O)c1", "Potency": "inactive"}, {"molecule": "O=C(Cc1cccs1)NC1C(=O)N2C(C(=O)[O-])=C(C[n+]3ccccc3)CSC12", "note": "(configuration not stated)", "Potency": "inactive"}]}, {"tested_on": "JCK", "test": "qHTS profiling for inhibitors of Plasmodium falciparum proliferation (AID 504749)", "settings": "P. falciparum in erythrocytes, SYBR Green DNA, 72 h; series mostly up to 12.8 µM", "procedure,_shortened": "as §1", "values": [{"molecule": "C[N+](C)(C)CC(O)CC(=O)O", "note": "(configuration not stated)", "Potency": "inactive"}, {"molecule": "CN(C)CC/C=C1\\c2ccccc2CSc2ccccc21", "Potency": "inactive"}, {"molecule": "CC(C)N1CCN(c2ccc(OC[C@@H]3CO[C@@](Cn4cncn4)(c4ccc(Cl)cc4Cl)O3)cc2)CC1", "Potency": "inactive"}, {"molecule": "C[C@@H]1CCC[C@H](C)N1NC(=O)c1ccc(Cl)c(S(N)(=O)=O)c1", "Potency": "inactive"}, {"molecule": "O=C(Cc1cccs1)NC1C(=O)N2C(C(=O)[O-])=C(C[n+]3ccccc3)CSC12", "note": "(configuration not stated)", "Potency": "inactive"}]}, {"tested_on": "N140", "test": "qHTS profiling for inhibitors of Plasmodium falciparum proliferation (AID 504749)", "settings": "P. falciparum in erythrocytes, SYBR Green DNA, 72 h; series mostly up to 12.8 µM", "procedure,_shortened": "as §1", "values": [{"molecule": "C[N+](C)(C)CC(O)CC(=O)O", "note": "(configuration not stated)", "Potency": "inactive"}, {"molecule": "CC(C)N1CCN(c2ccc(OC[C@@H]3CO[C@@](Cn4cncn4)(c4ccc(Cl)cc4Cl)O3)cc2)CC1", "Potency": "inactive"}, {"molecule": "C[C@@H]1CCC[C@H](C)N1NC(=O)c1ccc(Cl)c(S(N)(=O)=O)c1", "Potency": "inactive"}, {"molecule": "O=C(Cc1cccs1)NC1C(=O)N2C(C(=O)[O-])=C(C[n+]3ccccc3)CSC12", "note": "(configuration not stated)", "Potency": "inactive"}]}, {"tested_on": "P93_24", "test": "qHTS profiling for inhibitors of Plasmodium falciparum proliferation (AID 504749)", "settings": "P. falciparum in erythrocytes, SYBR Green DNA, 72 h; series mostly up to 12.8 µM", "procedure,_shortened": "as §1", "values": [{"molecule": "C[N+](C)(C)CC(O)CC(=O)O", "note": "(configuration not stated)", "Potency": "inactive"}, {"molecule": "C[C@@H]1CCC[C@H](C)N1NC(=O)c1ccc(Cl)c(S(N)(=O)=O)c1", "Potency": "inactive"}, {"molecule": "O=C(Cc1cccs1)NC1C(=O)N2C(C(=O)[O-])=C(C[n+]3ccccc3)CSC12", "note": "(configuration not stated)", "Potency": "inactive"}]}, {"tested_on": "P94_40", "test": "qHTS profiling for inhibitors of Plasmodium falciparum proliferation (AID 504749)", "settings": "P. falciparum in erythrocytes, SYBR Green DNA, 72 h; series mostly up to 12.8 µM", "procedure,_shortened": "as §1", "values": [{"molecule": "C[N+](C)(C)CC(O)CC(=O)O", "note": "(configuration not stated)", "Potency": "inactive"}, {"molecule": "CC(C)N1CCN(c2ccc(OC[C@@H]3CO[C@@](Cn4cncn4)(c4ccc(Cl)cc4Cl)O3)cc2)CC1", "Potency": "inactive"}, {"molecule": "C[C@@H]1CCC[C@H](C)N1NC(=O)c1ccc(Cl)c(S(N)(=O)=O)c1", "Potency": "inactive"}, {"molecule": "O=C(Cc1cccs1)NC1C(=O)N2C(C(=O)[O-])=C(C[n+]3ccccc3)CSC12", "note": "(configuration not stated)", "Potency": "inactive"}]}, {"tested_on": "PAD", "test": "qHTS profiling for inhibitors of Plasmodium falciparum proliferation (AID 504749)", "settings": "P. falciparum in erythrocytes, SYBR Green DNA, 72 h; series mostly up to 12.8 µM", "procedure,_shortened": "as §1", "values": [{"molecule": "C[N+](C)(C)CC(O)CC(=O)O", "note": "(configuration not stated)", "Potency": "inactive"}, {"molecule": "CN(C)CC/C=C1\\c2ccccc2CSc2ccccc21", "Potency": "inactive"}, {"molecule": "CC(C)N1CCN(c2ccc(OC[C@@H]3CO[C@@](Cn4cncn4)(c4ccc(Cl)cc4Cl)O3)cc2)CC1", "Potency": "inactive"}, {"molecule": "C[C@@H]1CCC[C@H](C)N1NC(=O)c1ccc(Cl)c(S(N)(=O)=O)c1", "Potency": "inactive"}, {"molecule": "O=C(Cc1cccs1)NC1C(=O)N2C(C(=O)[O-])=C(C[n+]3ccccc3)CSC12", "note": "(configuration not stated)", "Potency": "inactive"}]}, {"tested_on": "PC15", "test": "qHTS profiling for inhibitors of Plasmodium falciparum proliferation (AID 504749)", "settings": "P. falciparum in erythrocytes, SYBR Green DNA, 72 h; series mostly up to 12.8 µM", "procedure,_shortened": "as §1", "values": [{"molecule": "C[N+](C)(C)CC(O)CC(=O)O", "note": "(configuration not stated)", "Potency": "inactive"}, {"molecule": "CN(C)CC/C=C1\\c2ccccc2CSc2ccccc21", "Potency": "inactive"}, {"molecule": "CC(C)N1CCN(c2ccc(OC[C@@H]3CO[C@@](Cn4cncn4)(c4ccc(Cl)cc4Cl)O3)cc2)CC1", "Potency": "inactive"}, {"molecule": "C[C@@H]1CCC[C@H](C)N1NC(=O)c1ccc(Cl)c(S(N)(=O)=O)c1", "Potency": "inactive"}, {"molecule": "O=C(Cc1cccs1)NC1C(=O)N2C(C(=O)[O-])=C(C[n+]3ccccc3)CSC12", "note": "(configuration not stated)", "Potency": "inactive"}]}, {"tested_on": "PC26", "test": "qHTS profiling for inhibitors of Plasmodium falciparum proliferation (AID 504749)", "settings": "P. falciparum in erythrocytes, SYBR Green DNA, 72 h; series mostly up to 12.8 µM", "procedure,_shortened": "as §1", "values": [{"molecule": "C[N+](C)(C)CC(O)CC(=O)O", "note": "(configuration not stated)", "Potency": "inactive"}, {"molecule": "CC(C)N1CCN(c2ccc(OC[C@@H]3CO[C@@](Cn4cncn4)(c4ccc(Cl)cc4Cl)O3)cc2)CC1", "Potency": "inactive"}, {"molecule": "C[C@@H]1CCC[C@H](C)N1NC(=O)c1ccc(Cl)c(S(N)(=O)=O)c1", "Potency": "inactive"}, {"molecule": "O=C(Cc1cccs1)NC1C(=O)N2C(C(=O)[O-])=C(C[n+]3ccccc3)CSC12", "note": "(configuration not stated)", "Potency": "inactive"}]}, {"tested_on": "PC49", "test": "qHTS profiling for inhibitors of Plasmodium falciparum proliferation (AID 504749)", "settings": "P. falciparum in erythrocytes, SYBR Green DNA, 72 h; series mostly up to 12.8 µM", "procedure,_shortened": "as §1", "values": [{"molecule": "C[N+](C)(C)CC(O)CC(=O)O", "note": "(configuration not stated)", "Potency": "inactive"}, {"molecule": "CN(C)CC/C=C1\\c2ccccc2CSc2ccccc21", "Potency": "inactive"}, {"molecule": "CC(C)N1CCN(c2ccc(OC[C@@H]3CO[C@@](Cn4cncn4)(c4ccc(Cl)cc4Cl)O3)cc2)CC1", "Potency": "inactive"}, {"molecule": "C[C@@H]1CCC[C@H](C)N1NC(=O)c1ccc(Cl)c(S(N)(=O)=O)c1", "Potency": "inactive"}, {"molecule": "O=C(Cc1cccs1)NC1C(=O)N2C(C(=O)[O-])=C(C[n+]3ccccc3)CSC12", "note": "(configuration not stated)", "Potency": "inactive"}]}]}
